Bioassay records deposited in PubChem by The Scripps Research Institute Molecular Screening Center.
PP1 counter = counter-screen for PP5 inhibitors: inhibitors of human PP1-alpha; P62136; 320,000 tested, 0.9% active; purified PP1alpha, OMFP fluorescence; inhibition, % at 6.7 µM;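 active = inhibition above the mean inhibition of all tested compounds plus 3 SD, computed separately for each screening campaign, cut at about 15% in these data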
pPAFAH inh = inhibitors of human plasma PAF acetylhydrolase (pPAFAH); recombinant pPAFAH, FP-rhodamine probe fluorescence polarization; inhibition, % at 3.39 µM; 330,000 tested, 1.5% active; AID 463082;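 active = inhibition above the mean inhibition across the screen plus 3 SD, cut at about 25% in these data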;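 also: inhibitors block binding of the rhodamine activity-based probe so polarization drops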
PP5 primary = inhibitors of human protein phosphatase 5 (PP5) | 320,000 tested, 0.18% active | inhibition, % at 6.7 µM | P53041 | purified PP5c, OMFP substrate fluorescence;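 active = inhibition above the campaign's mean inhibition across all tested compounds plus 3 SD, cut at about 9.5% in these data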
PAFAH2 FP inh = PAFAH2 (human) inhibition; AID 492956; Q99487; inhibition, % at 3.39 µM; 340,000 tested, 0.99% active; recombinant PAFAH2, FP-rhodamine activity probe, fluorescence polarization;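 active = inhibition above the mean over all tested compounds plus 3 SD, cut at about 30% in these data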;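 also: inhibitors block probe labeling of enzyme so polarization drops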
PAFAH1B2 FP inh = blocks human PAF acetylhydrolase 1b catalytic subunit 2 | P68402 | recombinant PAFAH1B2, FP-rhodamine activity probe, fluorescence polarization | inhibition, % at 3.39 µM | 340,000 tested, 1.2% active | AID 492953;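 active = inhibition above the mean of all tested compounds plus 3 SD, cut at about 24% in these data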
Target sequence (P68402 whole entry, looked up): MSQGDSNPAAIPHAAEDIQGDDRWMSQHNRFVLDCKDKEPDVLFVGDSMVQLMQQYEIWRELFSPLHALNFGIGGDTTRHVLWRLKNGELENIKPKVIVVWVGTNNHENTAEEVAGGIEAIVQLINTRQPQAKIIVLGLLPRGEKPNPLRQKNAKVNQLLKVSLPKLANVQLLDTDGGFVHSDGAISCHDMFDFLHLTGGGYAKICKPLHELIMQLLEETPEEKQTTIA
PAFAH1B3 FP inh = inhibitors of human PAFAH1B3; Q15102; AID 492972; inhibition, % at 3.39 µM; recombinant PAFAH1B3, FP-rhodamine probe, fluorescence polarization; 340,000 tested, 0.28% active;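 active = inhibition above the screen-wide average of all tested compounds plus 3 SD, cut at about 25% in these data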
Target sequence (Q15102 whole entry, looked up): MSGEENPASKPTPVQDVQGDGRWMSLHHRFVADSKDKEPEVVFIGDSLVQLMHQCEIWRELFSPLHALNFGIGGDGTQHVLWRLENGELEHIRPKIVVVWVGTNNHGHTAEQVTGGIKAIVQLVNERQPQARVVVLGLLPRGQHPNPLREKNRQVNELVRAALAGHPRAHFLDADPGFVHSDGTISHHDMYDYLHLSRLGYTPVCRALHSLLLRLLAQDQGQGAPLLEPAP
Numbers stand for hits; - = inactive; . = not tested or not shown. The list is not random: actives were taken first. Their share in the collection is about 3.4%.

SMILES	PP1 counter	pPAFAH inh	PP5 primary	PAFAH2 FP inh	PAFAH1B2 FP inh	PAFAH1B3 FP inh
CC(C)Oc1cc(NC(=O)CS(=O)CC(=O)N(C)C)c(Cl)cc1Cl (configuration not stated)	-	-	-	-	-	-
COC(=O)c1ccc(S(=O)(=O)NCc2ccco2)n1C	-	-	-	-	-	-
O=C(O)c1cccc(N/N=C(\N=Nc2ccccc2)c2ccccc2)c1	-	25	-	-	-	-
Oc1ccc(/C=N/Nc2ncnc3c2ncn3Cc2ccccc2)cc1O	-	30.4	-	-	-	-
Cc1ccc(C)c(NC(=O)CN(C)C(=O)c2ccc3[nH]c4c(c3c2)CC(C)CC4)c1 (configuration not stated)	-	-	-	-	40	-
O=C(CCC(=O)N1CCCCC1)Nc1nnc(C2CCCCC2)s1	-	-	-	-	-	-
CCC(C)NS(=O)(=O)c1ccc(OCC(=O)N2CCCC2)cc1 (configuration not stated)	-	27	-	-	-	-
Cc1cc(N2C(=O)C(O)=C(C(=O)c3ccco3)C2c2ccc([N+](=O)[O-])cc2)no1 (configuration not stated)	-	-	-	-	-	-
COc1ccc(Cn2nnnc2C(c2cccs2)N2CCN(c3ccccc3)CC2)cc1 (configuration not stated)	-	-	-	-	-	-
COCCCn1c(=O)c2ccccc2n(Cc2ccccc2)c1=O	-	-	-	-	-	-
C=CCn1c(NS(=O)(=O)c2ccccc2)c(S(=O)(=O)c2ccc(C)cc2)c2nc3ccccc3nc21	30	-	13	-	-	-
Cc1ccnc(NC(=S)NC(=O)/C=C/c2ccc(Cl)cc2)c1	-	-	-	-	-	-
Nc1ccc(S(=O)(=O)c2ccc(NC(=O)c3cccnc3)cc2)cc1	.	.	.	-	-	-
CC12CC3CC(C)(C1)CC(C(=O)Nc1nncs1)(C3)C2	-	-	-	-	28	-
CCCCC[C@@H]1C=C(C(=O)O)[C@H](c2ccc(Cl)c(Cl)c2)N1S(=O)(=O)c1ccc(C)cc1	.	-	.	-	29	-
O=C(CCCN1C(=O)/C(=C/c2ccccc2Cl)SC1=S)Nc1cccnc1	17	-	-	-	-	-
O=C(Cc1ccc(Cl)cc1)Nc1ccc(S(=O)(=O)Nc2cnc3ccccc3n2)cc1	-	31	-	-	-	-
Cc1ccc(C)c(NS(=O)(=O)c2ccc(OCC(=O)N3CCCC3)cc2)c1	-	25	-	-	-	-
Cc1ccc(CC(=O)NNC(=O)c2cccs2)cc1C	.	.	.	-	-	-
CC(CC(=O)N1CCc2ccccc21)n1cccn1 (configuration not stated)	-	-	-	-	-	-
Cc1nc(C)n(C(Oc2ccc(Cl)cc2Cl)C(=O)C(C)(C)C)n1 (configuration not stated)	-	-	-	-	-	-
O=C(O)c1ccc(N/N=C/c2ccc(-c3ccc(Br)cc3)o2)cc1	-	27	-	-	-	-
COC(=O)c1ccc(C2Nc3ccc(/C(C)=N/NC(=O)C(OC)c4ccccc4)cc3C3C=CCC32)cc1 (configuration not stated)	21	-	-	-	-	-
CN(C(=O)CN1C(=O)NC(c2ccccc2)(c2ccccc2)C1=O)C1CCS(=O)(=O)C1 (configuration not stated)	-	-	-	-	-	-
COc1cc(C(=O)NCC(=O)NCC(c2ccco2)N2CCCCC2)cc(OC)c1OC (configuration not stated)	-	-	-	-	-	-
SMILES	PP1 counter	pPAFAH inh	PP5 primary	PAFAH2 FP inh	PAFAH1B2 FP inh	PAFAH1B3 FP inh
O=C(N/C=C/c1ccco1)Nc1cccc(Cl)c1	-	27	-	.	.	.
Cc1[nH]c(=O)[nH]c(=O)c1S(=O)(=O)Nc1cccc([N+](=O)[O-])c1C	.	.	.	-	-	-
O=C(CCN1C(=O)/C(=C/c2ccccc2Cl)SC1=S)NNC(=O)c1cccnc1	-	-	-	-	-	-
CC(C)Cc1nc(SCC(=O)N2CCCC2)c2c(=O)n(C)c(=O)n(C)c2n1	-	-	-	-	-	-
NC(=O)/C(N=Nc1ccccc1)=N/Nc1ccccc1	-	-	-	-	-	-
S=c1[nH]nc(CSCc2ccccc2Cl)n1-c1ccccc1	-	27	-	-	-	-
Nc1c(/C=C2/C=CC(=O)C(O)=C2)c(=O)nc2sc(CC(=O)N3CCCCC3)nn12	-	32	-	35	54	-
O=C(COC(=O)Cc1ccc(Br)cc1)NC1CCCCCC1	-	27	-	-	27	-
O=C(CSc1nc2ccccc2s1)NNC(=S)Nc1ccc(Br)cc1	-	-	-	-	24	-
O=C(CSc1nc2nc(-c3cccs3)cc(C(F)(F)F)c2c(=O)[nH]1)Nc1c(F)c(F)c(F)c(F)c1F	-	-	-	-	-	-
CS(=O)(=O)NCCCCNc1ccc(C(F)(F)F)cc1[N+](=O)[O-]	-	25.6	-	-	-	-
CC(C)(C)OC(=O)NCCCCC1=CC2=CC(=O)C(C)(OC(=O)c3ccco3)C(=O)C2=CO1 (configuration not stated)	-	42.8	-	.	.	.
CCCCC1=CC2=CC(=O)C(C)(OC(=O)c3ccc(Cl)nc3)C(=O)C2=CO1 (configuration not stated)	-	53.5	-	.	.	.
CC1CC(NC(=O)/C=C/C(=O)O)CC(C)(C)C1 (configuration not stated)	-	-	-	-	24	-
CCc1ccc(CNC(=O)CCC(=O)N2Cc3cccc(OC)c3Oc3ncccc32)cc1	-	-	-	-	-	-
COc1ccc(N2CCN(c3ncnc4scc(-c5ccccc5)c34)CC2)cc1	-	32	-	-	-	-
CCNC(=S)NNC(=O)c1cc(-c2cccc(OC)c2)nc2ccccc12	-	-	-	-	-	-
Oc1ccc(O)c(/C(=N/Nc2ccccc2)c2ccccc2)c1	-	44	-	.	.	.
CCNC(=O)CC1C(=O)N(CC)C(=S)N1NC(=O)c1ccccc1 (configuration not stated)	-	-	-	.	.	.
Clc1ccc(COc2cccc(CNCc3ccncc3)c2)cc1	-	-	-	-	33	-
Cc1cc(C(=O)CN2C(=O)C(=O)N(C3CCCC3)C2=O)c(C)n1CCc1ccccc1	.	.	.	-	-	-
O=C(O)c1cccc(CSc2nc(-c3ccc(Cl)cc3)cc(C(F)(F)F)n2)c1	17	-	-	-	-	-
O=C(CCOc1ccccc1)N1CCN(c2ccc(O)cc2)CC1	-	31	-	-	-	-
Cc1nc2c3ccccc3nc(NNC(=O)CCC(=O)NCCN3CCN(c4ccccc4)CC3)n2n1	-	-	-	-	-	-
O=c1[nH]cnc2c1c(-c1ccccc1)cn2-c1cccc(Cl)c1	-	34.3	-	-	-	-
O=C(O)c1ccc(Cl)c(S(=O)(=O)N(Cc2ccccc2)c2ccc(F)cc2)c1	-	-	-	-	33	-
CCC(C)(C)C1CCc2c(sc(NC(=O)c3ccoc3C)c2C(N)=O)C1 (configuration not stated)	-	-	-	-	-	-
